Results on nine compounds are retold here after PubChem BioAssay (EPA / NIEHS).

Each structure is given as a SMILES string. Results filed as inconclusive are left out. Calls of active or inactive are those of the source. Rule for the calls: active = hit-call score of the fitted dose curve at least 0.9, where 1 is the maximum; inconclusive = response in the unintended direction; inactive = score below 0.9.

The nature of assay [1]: ACEA_AR_agonist_AUC_viability: ACEA Biosciences xCELLigence Real-Time Cell Analysis on Androgen Receptor Agonism for Viability (AID 2283775).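 For AC50: viability read 80 hours after compound addition.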 In a few lines: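 Viability endpoint from xCELLigence impedance in 22Rv1 prostate cells at 80 h. Eight-point series, 100 uM maximum final.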
A short description of assay [2]: ACEA_AR_antagonist_AUC_viability: ACEA Biosciences xCELLigence Real-Time Cell Analysis on Androgen Receptor Antagonism for Viability (AID 2283776).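 Note: 22Rv1 human prostate cancer cells growing on impedance electrode plates; hits lower the growth signal relative to DMSO meaning cytotoxicity.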 In a few lines: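 Impedance read-out (RT-CES): area under growth curve at 80 h post-dose, loss of signal scored vs DMSO baseline. 22Rv1 cells; 8-pt 1:4 series, top 100 uM final, ≤0.5% DMSO; biological duplicate.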
Assay [3] is described as follows: ACEA_ER_AUC_viability: ACEA Biosciences xCELLigence Real-Time Cell Analysis on Estrogen Receptor Agonism for Viability (AID 2283782).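 Note: hit means loss of impedance signal meaning reduced cell growth or viability.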 In a few lines:
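Continuous-exposure impedance cell analysis uses T-47D cells in charcoal-stripped serum, eight 1:4 dilutions topping at 100 uM final, biological duplicate. Area under the growth curve at 80 h is fitted against DMSO baseline.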

Assay [4] is described as follows: STM_H9_NormalizedViability: Cytotoxicity Assessment at 120 hours in the Stemina devTOX quickPredict H9 human embryonic stem cell (hESC)-based Assay (AID 2283784). In a few lines:
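CellTiter-Fluor RFU, background-subtracted, expressed relative to 0.1% DMSO neutral control by plate. Pluripotent H9 cells; treatment with daily re-dosing. Plates carried 1uM methotrexate (positive) and 5 nM methotrexate (negative) references.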

Assay [5] concerns the target AR (gene 367) (UniProt P10275). Description: ACEA_AR_antagonist_80hr: ACEA Biosciences xCELLigence Real-Time Cell Analysis on Androgen Receptor Antagonism for Proliferation (AID 2283787).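 Note: 22Rv1 human prostate cancer cells with growth followed by electrical impedance; hits lower the impedance growth signal relative to DMSO.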 In a few lines: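 Using 22Rv1 cells held in assay medium, we dosed compounds (100 uM maximum final, 1:4 serial, eight points, 0.5% DMSO at top) and recorded cell-electrode impedance; the 80 hr timepoint was analyzed against DMSO.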

In assay [6] the test system is frog Estrogen Receptor (ESR1), gene 398734. Briefly: ATG_frER1_XSP1: Attagene TRANS-FACTORIAL Multi-Species (XSP1) HepG2 Assay for frog Estrogen Receptor (ESR1) (AID 2283777). In a few lines: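 After transient transfection and 24 h compound treatment, total RNA from HepG2 cells was reverse-transcribed, amplified, FAM-labeled and resolved by capillary electrophoresis. Signal increases were fitted against DMSO controls.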

The test system of assay [7] is zebrafish Estrogen Receptor (ESR2A), gene 317734. Briefly: ATG_zfER2a_XSP1: Attagene TRANS-FACTORIAL Multi-Species (XSP1) HepG2 Assay for zebrafish Estrogen Receptor (ESR2A) (AID 2283778). In a few lines: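 Gain-of-signal reporter transcription readout from GAL4-UAS units in transiently transfected HepG2 cells, 24 h exposure, 3 nM 6-alpha-fluorotestosterone co-present. Detection by RT-PCR with capillary electrophoresis fluorescence.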

The target of assay [8] is chicken Estrogen Receptor (ESR1), ESR1 (gene 396099) (UniProt P06212). Briefly: ATG_chERa_XSP1: Attagene TRANS-FACTORIAL Multi-Species (XSP1) HepG2 Assay for chicken Estrogen Receptor (ESR1) (AID 2283779). In a few lines:
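Gain-of-signal reporter transcription, relative to DMSO, was scored in transiently transfected HepG2 cells after a 24 h dose. Fluorescence intensity of amplified, digested reporter cDNA fragments served as the endpoint.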

For assay [9], the system named is turtle Estrogen Receptor (ESR1), gene 101933533. Briefly: ATG_trERa_XSP1: Attagene TRANS-FACTORIAL Multi-Species (XSP1) HepG2 Assay for turtle Estrogen Receptor (ESR1) (AID 2283781). In a few lines: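 Cell-based chimeric NR-Gal4 transactivation; HepG2; 24 h dosing; mRNA reporter detected by RT-PCR and capillary electrophoresis fluorescence.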
Assay [10] deals with Estrogen receptor beta (Homo sapiens) (UniProt Q92731). Description: ATG_hERb_XSP1: Attagene TRANS-FACTORIAL Multi-Species (XSP1) HepG2 Assay for human Estrogen Receptor (ESR2) (AID 2283788). In a few lines:
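Multiplexed trans-activation in transfected HepG2: ERβ-Gal4 reporter transcripts after 24 h treatment, detected by RT-PCR plus capillary electrophoresis.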

Assay [11] can be described thus: ATG_M_06_XSP1: Attagene TRANS-FACTORIAL Multi-Species (XSP1) HepG2 Assay for M06 Transcription Factor (Internal Marker) (AID 2283790). In a few lines: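 This background-control readout tracks M06 reporter mRNA, measured by RT-PCR and capillary electrophoresis. HepG2 cells transiently carrying the GAL4-UAS reporter panel were dosed for 24 h with 3 nM 6-alpha-fluorotestosterone added for partial AR stimulation; increases were scored relative to DMSO.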

A short description of assay [12]: ATG_M_61_XSP1: Attagene TRANS-FACTORIAL Multi-Species (XSP1) HepG2 Assay for M61 Transcription Factor (Internal Marker) (AID 2283797). In a few lines: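 Background-control readout: reporter transcripts measured by RT-PCR and capillary electrophoresis 24 h after dosing transiently transfected HepG2 multi-reporter cells, with 3 nM 6-alpha-fluorotestosterone present. Fitted in the positive direction relative to DMSO.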

A short description of assay [13]: ATG_M_32_XSP1: Attagene TRANS-FACTORIAL Multi-Species (XSP1) HepG2 Assay for M32 Transcription Factor (Internal Marker) (AID 2283799). In a few lines: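 Reporter transcripts from the M32 internal-control unit measured by RT-PCR, FAM labelling, HpaI digestion and capillary electrophoresis after 24 h compound exposure of transfected HepG2, 3 nM 6-alpha-fluorotestosterone included; DMSO baseline, positive-direction fit.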

The target of assay [14] is Peroxisome proliferator-activated receptor gamma (Homo sapiens) (UniProt P37231). Briefly: ATG_hPPARg_XSP1: Attagene TRANS-FACTORIAL Multi-Species (XSP1) HepG2 Assay for human Peroxisome Proliferator-activated Receptor gamma (PPARg) (AID 2283800). In a few lines: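 Reporter mRNA induction, measured by RT-PCR with capillary electrophoresis 24 h after dosing, scored as gain over DMSO. Transfected HepG2 cells express exogenous NR-Gal4 chimeras driving GAL4-UAS reporters; medium includes 3 nM 6-alpha-fluorotestosterone.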
Chain of Peroxisome proliferator-activated receptor gamma (Homo sapiens) (P37231 whole entry, looked up, the tested form may be a part): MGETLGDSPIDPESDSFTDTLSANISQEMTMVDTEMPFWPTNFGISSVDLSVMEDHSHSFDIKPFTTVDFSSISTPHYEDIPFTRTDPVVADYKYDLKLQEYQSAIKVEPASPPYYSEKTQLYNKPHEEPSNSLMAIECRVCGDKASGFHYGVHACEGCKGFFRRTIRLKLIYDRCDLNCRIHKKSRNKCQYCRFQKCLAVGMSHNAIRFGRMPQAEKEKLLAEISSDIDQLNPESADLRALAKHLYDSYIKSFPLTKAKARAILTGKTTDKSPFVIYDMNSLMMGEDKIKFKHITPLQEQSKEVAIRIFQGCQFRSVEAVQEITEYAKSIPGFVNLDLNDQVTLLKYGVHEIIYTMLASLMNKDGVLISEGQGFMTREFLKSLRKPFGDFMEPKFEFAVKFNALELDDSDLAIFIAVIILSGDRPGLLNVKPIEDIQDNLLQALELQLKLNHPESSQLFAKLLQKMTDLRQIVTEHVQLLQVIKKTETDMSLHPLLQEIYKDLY

The test system of assay [15] is zebrafish Peroxisome Proliferator-activated Receptor gamma (PPARg), gene 557037. Description: ATG_zfPPARg_XSP1: Attagene TRANS-FACTORIAL Multi-Species (XSP1) HepG2 Assay for zebrafish Peroxisome Proliferator-activated Receptor gamma (PPARg) (AID 2283801). In a few lines: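 Trans-activation readout of chimeric zebrafish PPARg–GAL4 in transiently transfected human HepG2 cells, 24 h chemical exposure (medium includes 3 nM 6-alpha-fluorotestosterone). Reporter transcripts measured by RT-PCR and capillary electrophoresis, fitted as gain over DMSO.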

The target in assay [16] is mouse Peroxisome Proliferator-activated Receptor gamma (PPARg), Pparg (gene 19016) (UniProt P37238). Briefly: ATG_mPPARg_XSP1: Attagene TRANS-FACTORIAL Multi-Species (XSP1) HepG2 Assay for mouse Peroxisome Proliferator-activated Receptor gamma (PPARg) (AID 2283802). In a few lines:
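Readout is reporter mRNA induction, measured by RT-PCR with 6-FAM labelling, HpaI digestion and capillary electrophoresis, 24 h post-dose relative to DMSO. Transient multi-reporter transfection of human HepG2 with mouse PPARg–GAL4 fusion; 3 nM 6-alpha-fluorotestosterone included.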

In assay [17] the test system is turtle Androgen Receptor (AR), gene 101947425. Briefly: ATG_trAR_XSP1: Attagene TRANS-FACTORIAL Multi-Species (XSP1) HepG2 Assay for turtle Androgen Receptor (AR) (AID 2283786). In a few lines:
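Partial androgen stimulation is provided by 3 nM 6-alpha-fluorotestosterone in a multi-species trans-factorial panel expressing a turtle AR–GAL4 fusion in HepG2. After 24 h, reporter mRNA is measured by RT-PCR and capillary electrophoresis and fitted upward against DMSO.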

Assay [18] addresses GAL4 Transcription Factor (Internal Marker), GAL4 (gene 855828) (UniProt P04386). Description: ATG_GAL4_XSP1: Attagene TRANS-FACTORIAL Multi-Species (XSP1) HepG2 Assay for GAL4 Transcription Factor (Internal Marker) (AID 2283789). In a few lines:
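This background-control endpoint measures GAL4-driven reporter mRNA via RT-PCR and capillary electrophoresis of labelled fragments. Transiently transfected HepG2 cells were treated 24 h, with 3 nM 6-alpha-fluorotestosterone included, and gain-of-signal was fitted against DMSO.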

Assay [19] is described as follows: ATG_M_19_XSP1: Attagene TRANS-FACTORIAL Multi-Species (XSP1) HepG2 Assay for M19 Transcription Factor (Internal Marker) (AID 2283798). In a few lines:
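Readout is reporter mRNA induction quantified via RT-PCR, 6-FAM labeling, HpaI digestion and capillary electrophoresis, fitted in the positive direction versus DMSO baseline. Transfected HepG2 cells exposed 24 h, medium including 3 nM 6-alpha-fluorotestosterone.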

Chain of Estrogen receptor beta (Homo sapiens) (Q92731 whole entry, looked up, the tested form may be a part): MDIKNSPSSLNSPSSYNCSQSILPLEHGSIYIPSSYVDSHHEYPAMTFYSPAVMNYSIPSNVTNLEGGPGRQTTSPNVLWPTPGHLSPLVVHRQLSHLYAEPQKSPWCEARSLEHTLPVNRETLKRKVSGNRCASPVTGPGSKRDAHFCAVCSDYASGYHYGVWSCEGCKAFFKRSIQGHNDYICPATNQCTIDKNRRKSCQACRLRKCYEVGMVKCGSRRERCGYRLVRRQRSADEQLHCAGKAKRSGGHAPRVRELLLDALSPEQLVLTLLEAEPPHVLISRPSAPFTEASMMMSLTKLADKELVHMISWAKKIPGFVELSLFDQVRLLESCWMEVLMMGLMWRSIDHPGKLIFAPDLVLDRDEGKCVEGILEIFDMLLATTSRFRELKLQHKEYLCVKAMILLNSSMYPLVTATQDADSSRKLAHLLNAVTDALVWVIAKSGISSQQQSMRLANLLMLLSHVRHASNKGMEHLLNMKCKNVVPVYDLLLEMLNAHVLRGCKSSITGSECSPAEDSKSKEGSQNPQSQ
Chain of AR (gene 367) (P10275 whole entry, looked up): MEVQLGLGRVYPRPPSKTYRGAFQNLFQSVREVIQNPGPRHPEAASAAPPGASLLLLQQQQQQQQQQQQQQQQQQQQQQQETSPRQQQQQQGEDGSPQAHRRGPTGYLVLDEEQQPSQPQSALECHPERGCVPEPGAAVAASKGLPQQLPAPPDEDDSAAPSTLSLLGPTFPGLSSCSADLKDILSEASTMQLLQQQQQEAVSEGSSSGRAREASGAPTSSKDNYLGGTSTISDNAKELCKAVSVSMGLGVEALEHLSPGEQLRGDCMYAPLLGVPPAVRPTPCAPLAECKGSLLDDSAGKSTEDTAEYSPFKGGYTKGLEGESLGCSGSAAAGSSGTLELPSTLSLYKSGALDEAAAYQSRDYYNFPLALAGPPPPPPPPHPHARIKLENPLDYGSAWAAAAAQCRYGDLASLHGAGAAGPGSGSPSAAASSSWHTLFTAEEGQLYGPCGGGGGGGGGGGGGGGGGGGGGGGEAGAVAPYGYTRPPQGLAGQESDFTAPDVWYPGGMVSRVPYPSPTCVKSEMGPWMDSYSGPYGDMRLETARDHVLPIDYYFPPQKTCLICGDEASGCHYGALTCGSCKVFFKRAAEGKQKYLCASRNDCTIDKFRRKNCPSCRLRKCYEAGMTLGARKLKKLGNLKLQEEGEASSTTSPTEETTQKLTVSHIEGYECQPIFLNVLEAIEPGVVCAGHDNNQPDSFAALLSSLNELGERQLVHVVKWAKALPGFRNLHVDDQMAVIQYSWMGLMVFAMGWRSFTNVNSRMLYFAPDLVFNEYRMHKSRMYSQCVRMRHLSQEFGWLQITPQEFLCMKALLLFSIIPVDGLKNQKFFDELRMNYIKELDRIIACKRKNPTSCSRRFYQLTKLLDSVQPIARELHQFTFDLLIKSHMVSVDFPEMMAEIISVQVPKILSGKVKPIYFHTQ
Chain of mouse Peroxisome Proliferator-activated Receptor gamma (PPARg), Pparg (gene 19016) (P37238 whole entry, looked up, the tested form may be a part): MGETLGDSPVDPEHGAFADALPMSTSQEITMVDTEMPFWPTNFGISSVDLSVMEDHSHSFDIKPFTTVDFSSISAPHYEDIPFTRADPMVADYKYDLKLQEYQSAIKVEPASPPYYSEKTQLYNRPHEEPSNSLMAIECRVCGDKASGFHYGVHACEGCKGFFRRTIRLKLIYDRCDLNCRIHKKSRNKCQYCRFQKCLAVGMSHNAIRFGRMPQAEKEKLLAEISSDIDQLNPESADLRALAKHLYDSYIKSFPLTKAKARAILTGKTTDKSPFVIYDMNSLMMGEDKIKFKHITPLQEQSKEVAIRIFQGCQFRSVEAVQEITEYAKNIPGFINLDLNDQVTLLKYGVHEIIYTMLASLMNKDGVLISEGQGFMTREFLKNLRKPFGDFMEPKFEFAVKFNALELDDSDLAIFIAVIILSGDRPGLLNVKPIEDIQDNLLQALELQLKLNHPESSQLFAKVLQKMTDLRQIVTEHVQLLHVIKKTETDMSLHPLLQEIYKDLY
Chain of chicken Estrogen Receptor (ESR1), ESR1 (gene 396099) (P06212 whole entry, looked up, the tested form may be a part): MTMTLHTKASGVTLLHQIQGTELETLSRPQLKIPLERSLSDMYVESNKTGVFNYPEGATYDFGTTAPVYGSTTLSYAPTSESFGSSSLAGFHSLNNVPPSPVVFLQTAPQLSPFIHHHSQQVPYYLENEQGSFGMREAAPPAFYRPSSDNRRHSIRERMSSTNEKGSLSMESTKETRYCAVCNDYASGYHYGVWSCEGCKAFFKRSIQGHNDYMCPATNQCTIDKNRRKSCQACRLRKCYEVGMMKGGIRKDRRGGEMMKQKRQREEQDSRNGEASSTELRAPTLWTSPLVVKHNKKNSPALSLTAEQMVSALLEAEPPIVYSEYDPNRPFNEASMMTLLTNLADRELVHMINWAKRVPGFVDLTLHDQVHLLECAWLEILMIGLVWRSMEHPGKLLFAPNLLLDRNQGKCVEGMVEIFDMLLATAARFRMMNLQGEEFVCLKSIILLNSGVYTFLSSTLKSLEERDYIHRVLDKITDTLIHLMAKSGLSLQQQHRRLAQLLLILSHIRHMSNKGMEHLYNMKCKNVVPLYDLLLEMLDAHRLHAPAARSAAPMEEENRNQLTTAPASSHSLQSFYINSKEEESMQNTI
Chain of GAL4 Transcription Factor (Internal Marker), GAL4 (gene 855828) (P04386 whole entry, looked up, the tested form may be a part): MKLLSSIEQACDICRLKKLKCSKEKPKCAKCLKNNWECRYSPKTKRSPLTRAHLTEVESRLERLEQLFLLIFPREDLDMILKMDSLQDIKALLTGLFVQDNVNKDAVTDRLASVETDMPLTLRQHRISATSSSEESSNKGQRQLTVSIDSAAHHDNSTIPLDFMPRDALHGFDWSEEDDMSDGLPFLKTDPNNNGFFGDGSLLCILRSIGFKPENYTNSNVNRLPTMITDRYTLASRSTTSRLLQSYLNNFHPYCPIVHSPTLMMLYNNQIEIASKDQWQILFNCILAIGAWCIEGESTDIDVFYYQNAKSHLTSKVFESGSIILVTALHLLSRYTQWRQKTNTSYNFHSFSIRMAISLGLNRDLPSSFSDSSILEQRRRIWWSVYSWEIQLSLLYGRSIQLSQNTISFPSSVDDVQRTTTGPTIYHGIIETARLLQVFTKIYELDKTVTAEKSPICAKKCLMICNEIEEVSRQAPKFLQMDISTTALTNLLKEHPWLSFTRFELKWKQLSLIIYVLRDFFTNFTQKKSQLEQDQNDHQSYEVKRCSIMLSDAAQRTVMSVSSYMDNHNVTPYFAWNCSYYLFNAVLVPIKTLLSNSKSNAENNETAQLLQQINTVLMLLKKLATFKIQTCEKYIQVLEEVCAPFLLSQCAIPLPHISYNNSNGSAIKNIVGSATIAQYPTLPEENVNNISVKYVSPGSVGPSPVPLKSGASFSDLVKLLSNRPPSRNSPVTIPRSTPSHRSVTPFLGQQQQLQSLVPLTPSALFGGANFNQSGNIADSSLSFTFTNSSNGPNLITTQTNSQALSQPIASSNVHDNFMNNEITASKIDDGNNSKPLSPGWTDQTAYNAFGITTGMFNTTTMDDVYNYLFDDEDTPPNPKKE

As for `CN(C)C(=O)Nc1ccc(Cl)c(Cl)c1`, the call in [1], in assay [3] and in assay [4] was inactive. Also, the values for the AC50 in assay [2] and in assay [5] were 50 µM (active) and 40.8 µM (active), respectively.

For the compound `O=C(O)c1ccccc1`, the result in assay [1], in [2] and in assay [3] was inactive.

For the compound `C=CCOC(Cn1ccnc1)c1ccc(Cl)cc1Cl` (stereo not given), the half-maximal activity concentration (AC50) is 66.4 µM (active) in assay [1]; 41.6 µM (active) in assay [2]; 3.63 µM (active) in [6]; 26.1 µM (active) in assay [8]; 26.7 µM (active) in assay [9]; 50 µM (active) in assay [3]. Moreover, the figures for the half-maximal activity concentration (AC50) in assay [10], in [14] and in assay [16] were 7.53 µM (active), 100 µM (active) and 9.81 µM (active), respectively. The outcome in assay [7], in [4], in assay [11], in assay [12], in assay [13] and in [15] was inactive.

Consider `CCSC(=O)N(CC(C)C)CC(C)C`, for which the call in assay [1], in assay [2], in [3], in assay [4] and in assay [5] was inactive.

For `CCOC(=O)NCCOc1ccc(Oc2ccccc2)cc1`, the AC50 in assay [1] is 50 µM (active); in assay [2] it was 27.2 µM (active); in assay [3] it was 95.3 µM (active).

For the compound `CCCCC(CC)COC(=O)c1ccccc1C(=O)O` (stereo not given), the compound was classed as inactive in [1], in assay [2], in assay [7], in assay [3], in assay [4] and in [17]. Moreover, the result in assay [10], in assay [18], in assay [11], in assay [12], in assay [19] and in assay [13] was inactive. Besides, the AC50 is 13.6 µM (active) in assay [6]; 27.4 µM (active) in assay [8]; 46 µM (active) in assay [9]; 64.2 µM (active) in assay [15]; 13.2 µM (active) in [16].

As to `COC(=O)CSc1cc(N=c2sc(=O)n3n2CCCC3)c(F)cc1Cl`, the call in [1], in assay [2], in [3] and in assay [5] was inactive. Moreover, the AC50 in assay [4] was 89.5 µM (active).

Regarding `COc1c(Cl)ccc(Cl)c1C(=O)O`, the compound was called inactive in [1], in [2] and in assay [3].

With `Oc1ccc(C(c2ccc(O)cc2)C(Cl)(Cl)Cl)cc1`, the AC50 in [1] is 20.9 µM (active); in [2], 17 µM (active); in assay [7] it was 0.106 µM (active); in assay [3], 83.7 µM (active). The call in [8], in assay [9], in assay [4], in [10], in [18] and in assay [11] was inactive. For the same compound, the result in assay [12], in assay [14], in [15] and in assay [16] was inactive.
